Out of some 290,000 compounds screened, about 1,800 (0.62%) were called active. Rule as the data show it: active = inhibition above about 50%; inactive = the rest. The list comes from a sample in which actives are over-represented; it also holds similar structures and randomly drawn compounds.

This note sets out measurements from PubChem BioAssay AID1566 (Sanford-Burnham Center for Chemical Genomics, 2009).

This assay in a line: NOD2 signaling inhibitors, cell-based, luminescence, uHTS, HEK293 (AID 1566). Particulars: HEK293 NOD2/NF-kB luciferase reporter, at 4 µM, active compounds read high.
Regarding `COc1ccc(-n2c(C)cc(/C=C3\SC(=S)NC3=O)c2C)cc1`, the inhibition was -195% (inactive). The value for `Cc1cc(/C=C2\Cc3ccccc3C2=O)c(C)n1-c1ccccc1` was 59.1% (active).

In the case of `CN(C)c1ccc(C2N(C(=O)N3CCOCC3)CCN2S(=O)(=O)c2ccccc2)cc1` (configuration not stated), the inhibition was 13.1% (inactive).

As to `Cc1nn(-c2ccccc2Cl)c(Cl)c1/C=N/Nc1nc2ccccc2s1`, the inhibition was 78.1% (active). The value for `Cn1c(=O)n(CC(=O)O)c(=O)c2c1nc1n2CCCN1CCc1ccccc1` was 4.6% (inactive); that for `Cc1sc2ncnc(NCCc3ccc(S(N)(=O)=O)cc3)c2c1C` was 55.7% (active). The value for `Cc1nc(SCC(=O)N2CCCc3ccccc32)c2oc3ccccc3c2n1` was -6.5% (inactive); that for `COc1ccc(NC(=O)CSc2nc3nc(-c4cccs4)cc(C(F)(F)F)c3c(=O)[nH]2)c(OC)c1` was 22.2% (inactive); that for `CCOC(=O)c1cnc2nc(C)[nH]n2c1=O` was -11% (inactive). The value for `O=C(NN1CCOCC1)c1ccc(S(=O)(=O)N2CCCCC2)cc1` was 4.3% (inactive). On to `Cc1ccc(S(=O)(=O)Nc2ccc(N3CCOCC3)cc2)cc1`, for which the inhibition was 0.3% (inactive).

For `Cc1ncc(CO)c(/C=N/NC(=O)c2ccc(O)cc2)c1O`, the inhibition is -8.9% (inactive). The result for `Cc1cccc(-n2c(C)cc(C=C3C(=O)c4ccccc4C3=O)c2C)c1` reads 57.4% (active); that for `CCCCc1c(C)c(C#N)c2nc3ccccc3n2c1Cl`, -34.2% (inactive). As for `CC1(C)CC(NC(=O)c2cccc3ccccc23)CC(C)(C)N1`, the inhibition was -1.7% (inactive). The value for `CN(C)C(=O)C(OC(=O)c1ccc2c(c1)CCCC2)c1ccccc1` (configuration not stated) was 90.9% (active); that for `Cc1nc(N2CCN(c3ccccn3)CC2)c2c(C)c(C(=O)N3CCN(c4cccc(Cl)c4)CC3)sc2n1` was 38.7% (inactive); that for `Cc1ccc(C)c(-n2c(-c3ccc4c(c3)OCO4)n[nH]c2=S)c1` was 13.9% (inactive). The value for `CCCCn1c(N)c(N(CCOC)C(=O)c2ccc(Cl)c(S(=O)(=O)N3CCCC3)c2)c(=O)[nH]c1=O` was -2.8% (inactive); that for `C=CCc1cccc(/C=N/NC(=O)C[n+]2ccccc2)c1O` was 53.2% (active); that for `CC1CCN(C(=O)Cn2c(=O)oc3ccccc32)CC1` was -2.3% (inactive).

`O=C(CNC(=O)c1ccc(Oc2ccccc2)cc1)OC1CCCCC1=O` (configuration not stated): the inhibition was 10.8% (inactive). For the compound `C=CCc1ccccc1OCC(=O)NNC(=S)NCc1ccccc1`, the inhibition was 64.8% (active). The result for `CC(=O)Nc1ccc(S(=O)(=O)Nc2nc3ccccc3nc2N2CCCC2)cc1` reads -6% (inactive).

Regarding `COc1ccc(-n2ncc3c(N4CCCCC4)ncnc32)cc1`, the inhibition was 67.7% (active). The value for `COc1ccc(Cl)c(OC)c1C(=O)NC(=O)Nc1nc(C)nc(C)n1` was 3.1% (inactive); that for `O=C(COC(=O)c1cccnc1Cl)c1ccc(Cl)cc1Cl` was 9.1% (inactive); that for `CC(C(=O)NC1CCCCCC1)n1cc([N+](=O)[O-])cn1` (configuration not stated) was 3.3% (inactive). In the case of `CCCCN1C(C)=CC(=C2C(=O)c3ccccc3C2=O)C=C1C`, the inhibition is -61.1% (inactive). As to `CCOC(=O)c1ccc(NC(=O)C2CCCO2)cc1` (configuration not stated), the inhibition was -21.8% (inactive). The result for `CC(C)c1ccc(C(C)NCCS(=O)(=O)c2ccc(Br)cc2)cc1` (configuration not stated) reads -12.3% (inactive). With `Cn1c(=O)oc2cc(S(=O)(=O)NCCC(=O)NC3CCCC3)ccc21`, the inhibition was -0.1% (inactive). The result for `CCC(C)(C)C1CCC2(CC1)NC(=O)N(CC(=O)N(C)CC(=O)Nc1ccccc1C(F)(F)F)C2=O` (configuration not stated) reads 52.8% (active). The value for `CC(=O)Nc1ccc(NC(=O)CSc2nc3nc(-c4cccs4)cc(C(F)(F)F)c3c(=O)[nH]2)cc1` was 5.7% (inactive).

`C/C(=N\NC(=O)NC1CCCCC1)c1ccco1`: the inhibition was -11.6% (inactive). The result for `COc1ccc(OC)c(Cc2nnc(CCC(=O)NCc3nc4ccccc4s3)o2)c1` reads 5.2% (inactive). The value for `Cc1ccc(NC(=O)N(Cc2ccco2)Cc2cc3cc(C)cc(C)c3nc2Cl)cc1` was -17.3% (inactive); that for `O=C(COc1ccccc1)Nc1ccncc1` was 5.2% (inactive). With `CCC(C)(C)NC(=O)C1CC(=O)N(CCc2ccc(F)cc2)C1` (configuration not stated), the inhibition was 12.1% (inactive).

For the compound `COc1cccc(/C=N/Nc2ncnc(N)c2[N+](=O)[O-])c1OC`, the inhibition is -39.2% (inactive). The value for `CN1CCN(CC(=O)Nc2ccccc2Oc2ccccc2)CC1` was 15.7% (inactive); that for `C=C(C)COc1ccc(-c2nc(N)nc(C)c2-c2ccc(OC)cc2)c(O)c1` was 20.5% (inactive); that for `O=C(Nc1cnc2ccccc2c1)c1ccncc1` was -72% (inactive). `CC(=O)c1cn(CC(=O)Nc2ccccc2F)c2ccccc12`: the inhibition is 30.8% (inactive). The result for `COc1ccc(Nc2cc(Nc3ccccc3)ncn2)cc1` reads -87% (inactive); that for `CCOC(=O)CNC(=O)c1cc(-c2ccc3c(c2)OCCO3)oc1C`, -25% (inactive); that for `CC(=O)O/N=C/c1c(Cl)n(C)c2ccccc12`, -6.2% (inactive). The result for `OCCCCCNc1ncnc2ccccc12` reads 40.1% (inactive); that for `CCC/C(=N\NC(=O)CNC(=O)/C=C/c1ccco1)c1ccccc1`, 6.6% (inactive); that for `Cc1sc2ncnc(NCC(O)c3ccccc3)c2c1C` (configuration not stated), 40.2% (inactive).

In the case of `O=C(Nc1ccc(Cl)cc1)c1ccc2ncsc2c1`, the inhibition was -66.3% (inactive). The result for `COc1ccc(C(=O)Nc2cc(OC)c(Cl)cc2OC)cc1` reads 4.7% (inactive); that for `O=C(CNC(=O)C1COc2ccccc2O1)N/N=C\c1ccccc1Cl` (configuration not stated), 19.9% (inactive).

For `Cc1ccc(/C=N/NC(=O)CSc2nc3ccccc3c(=O)n2-c2ccccc2C)s1`, the inhibition was -0.2% (inactive). The result for `Cc1cc(C(=O)N2CCN(Cc3ccccc3)CC2)ccc1[N+](=O)[O-]` reads 6.4% (inactive).

As for `Cc1cccc(C)c1N=C1C(=O)Nc2ccccc21`, the inhibition was 57.9% (active). For the compound `O=C(COc1ccc2c3c(c(=O)oc2c1)CCCC3)N[C@@H](Cc1ccccc1)C(=O)O`, the inhibition was 9.1% (inactive). As for `CC(O)c1cccc(NC(=O)Nc2cccc(NC(=O)Nc3cccc(C(C)O)c3)c2)c1` (configuration not stated), the inhibition was 73.1% (active). Regarding `CCSc1nsc(NC(=O)Nc2cccc(OC)c2)n1`, the inhibition is 17.5% (inactive). The value for `COc1ccc(OCC(=O)Nc2cc(-c3nn(C)c(=O)c4ccccc34)ccc2OC)cc1` was 46.6% (inactive); that for `Cc1cc(C(=O)NCc2cccs2)ccc1[N+](=O)[O-]` was 0.2% (inactive). As to `CN(C)/N=C/C=C1\CC/C(=C\c2ccc(Br)cc2)C1=O`, the inhibition was -21.2% (inactive). The value for `O=C(c1ccccc1)N1CCN(CCc2ccccn2)CC1` was -11.9% (inactive); that for `O=S(=O)(Nc1ccc(N2CCOCC2)cc1)c1ccc(F)cc1F` was -1.9% (inactive); that for `COc1ccc(C)cc1NC(=O)CC(O)(C(F)(F)F)C(F)(F)F` was 1.2% (inactive).

Take `CCn1c(C)c(C(C)=O)c(N2CCN(c3ccc(OC)cc3)CC2)nc1=S`: the inhibition is 12.6% (inactive). The value for `COc1cc(C(=O)N[C@H](C(=O)NC(C)C23CC4CC(CC(C4)C2)C3)C(C)C)cc(OC)c1OC` (some centres not stated) was 4% (inactive). The value for `CCOc1ccccc1NC(=O)CNC(=O)CNC(=O)Cc1ccccc1` was -3.4% (inactive); that for `O=C1CCCN1CCC1CCN(C(=S)Nc2ccc(F)cc2)CC1` was 1.1% (inactive); that for `COc1ccc(-c2nn(C)c(=O)c3ccccc23)cc1NC(=O)COc1ccc(C)cc1` was 53.6% (active). Turning to `COc1cc2cc(CN(CCc3ccccc3C)C(=S)NCCCN3CCOCC3)c(=O)[nH]c2cc1OC`, the inhibition is 17.4% (inactive). The value for `COC(=O)C1CC(Cl)CN1c1ncc(C(F)(F)F)cc1Cl` (configuration not stated) was 17.1% (inactive); that for `COc1ccc(OC(=O)Nc2ccccc2)cc1` was -3.6% (inactive); that for `Cc1nnn(C23C[C@@H]4C[C@@H](CC(C(=O)N5CCN(c6ccccc6)CC5)(C4)C2)C3)n1` was -0.7% (inactive). The result for `O=C(N/N=C/c1cn(-c2ccccc2)nc1-c1cccnc1)c1cccnc1` reads 7.5% (inactive); that for `N#CC(c1nc2ccccc2nc1N1CCCC1)S(=O)(=O)c1ccccc1` (configuration not stated), -3.3% (inactive); that for `CCc1cc2c3c(c1)C(C)CC(C)(C)N3C(=O)C2=O` (configuration not stated), 11.8% (inactive). The value for `C[C@]12CCC3C(CC[C@H]4CC(O)CC[C@]34C)C1CC/C2=N/O` (some centres not stated) was 26.5% (inactive); that for `S=C(NCc1cccnc1)Nc1cccc2ccccc12` was -6.2% (inactive). Turning to `COc1ccc(-c2nc(CN3CCN(c4ccccc4OC)CC3)c(C)o2)cc1`, the inhibition is 1.8% (inactive). The result for `COCc1cc(C)nc(Nc2ccccc2OC)c1C#N` reads 3% (inactive); that for `CCC(=O)Nc1nnc(/C=C/c2ccccc2)s1`, -60.7% (inactive); that for `Cc1cc(NC(=O)CSc2ccc3nnc(-c4ccc(Cl)cc4)n3n2)no1`, 5.8% (inactive). In the case of `CC1(C)C2CCC1(CS(=O)(=O)NC1CCCC1)C(=O)C2` (configuration not stated), the inhibition is 17.9% (inactive).

Consider `CCC(=O)c1ccccc1OCCN1CCN(Cc2ccccc2)CC1`, for which the inhibition is 2.5% (inactive). The value for `Clc1cccc(-c2ccnc3nc(-n4cccc4)nn23)c1` was 5.6% (inactive); that for `O=S(=O)(Nc1nc2ccccc2nc1Nc1cccc(S(=O)(=O)N2CCCCC2)c1)c1ccccc1` was 55.5% (active); that for `CCOC(=O)c1sc2nc(C)nc(NCc3ccccc3)c2c1C` was 22% (inactive). The result for `COc1ccc(C(=O)NNC(=O)C(=O)Nc2ccc(C)c(Cl)c2)cc1` reads 1.2% (inactive); that for `CCOC(=O)CNC(=O)CSc1ccc2nnc(-c3ccc(F)cc3)n2n1`, 8.4% (inactive).

Take `O=c1cc(O)c2sc(Nc3cccc(C(F)(F)F)c3)nc2[nH]1`: the inhibition was 16.5% (inactive). The result for `O=C(Nc1c(F)cc(F)cc1Br)c1cccnc1` reads -9.2% (inactive); that for `COc1ccnc(Oc2ccccc2)c1C(=O)N/C=N/OCc1ccccc1F`, 2.7% (inactive). The result for `Cc1cc(CN(C)C(=O)c2cc(COc3ccc4ncccc4c3)on2)on1` reads 28.5% (inactive).

Regarding `O=C(NC1=C(Nc2ccc(F)cc2)C(=O)c2ccccc2C1=O)c1ccc(Cl)cc1`, the inhibition is -10.9% (inactive). On to `CN(C1=C(NC(=O)c2ccccc2)C(=O)c2ccccc2C1=O)C1CCS(=O)(=O)C1` (configuration not stated), for which the inhibition is -12.3% (inactive). The value for `O=C(CCCn1c(=S)[nH]c2cc3c(cc2c1=O)OCO3)N1CCN(c2ccc(F)cc2)CC1` was 27.2% (inactive).
